Laboratory results taken from the supplement of paper PMC3724861.
The entries come from a sample that favours hits as a whole. No count for the full screen is at hand.

tested on: T1, Caupolican (Caup) homeodomain DNA-binding domain; test: PBM E-score (8-mer, recovered from the published 9-mer minima) (E-score (dimensionless, -0.5 to 0.5)); Drosophila protein; higher = stronger relative binding preference, active = 0.31 or more
T1 sequence: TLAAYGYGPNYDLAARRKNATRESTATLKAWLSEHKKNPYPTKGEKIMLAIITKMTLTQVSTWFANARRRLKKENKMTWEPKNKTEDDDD
Description: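 Protein binding microarray (PBM): in vitro transcribed/translated Caupolican (Caup) homeodomain DNA-binding domain (residues 214-303) applied at 100 nM to a universal 8-mer PBM array (Agilent AMADID 015681). The 8-mer enrichment score (E-score, range -0.5 to 0.5) was computed, and each 9-mer score is the minimum E-score of its two constituent 8-mers. The E-score is the same for a 9-mer and its reverse complement; 0.31 is the stated binding threshold.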

PBM E-score, inactive:
ATACATCG 0.273
GTGTTGCA 0.184
AAAAGTAT 0.121
CGGGAGCA -0.149
GATACAGA 0.164
CCACGATA 0.0391
AATTACGT 0.122
AACTGTAA 0.197
AATCCCCC -0.256
CAACGTGA 0.0867
GATGTGCC -0.0456
CTCGACTC -0.0783
ACGTTACG 0.0614
GTTGTGTA 0.298
ACGCCTAA 0.0349
ACGTAAGG -0.042
ATGAAAAA 0.0536
CGGTTGTC 0.185
AAGTACCA 0.195
GAGCATGA 0.0786
GCCGGGGA -0.241
AGTCCATG 0.0703
AAACATCA 0.279
ACCGTGGA -0.107
AAGTTATA 0.163
CAATACAC 0.271
CTTAAACA 0.159
AAAGTCGT 0.0643
ATACAATA 0.26
GCCATGGA -0.137
CCTACAAC 0.21
AATGTCTA 0.242
ATGGGAAG -0.07
GATCTCGC -0.112
ATCTACAC 0.227
ATTATCAG 0.0887
TAGACGGA -0.0225
ATCATCCG 0.0593
CTTGCGCA -0.0025
ACGGGTTC -0.0477
TTCTAGAA -0.0405
CCTACCGA -0.0361
CTTTACAC 0.289
GTGGTACA 0.277
TCACATAA 0.182
ACACGACT 0.251
ACTATAAT 0.162
CGCTTGGA -0.0438
CATGTGTA 0.308
AAATATGA 0.164
TCACAAGA 0.131
ACCTTGTG 0.0927
GACGGCTA -0.167
AGTGTAAA 0.13
CGATCATC 0.0443
GGGCTGAC -0.108
ACATTTTC 0.161
CTCCAACC -0.171
AAGCCTGC -0.156
TTCAACAA 0.299
CGTACCAA 0.0356
GCCCTTCC -0.169
AGCCCATG 0.00842
AGGATGAA -0.102
ATTGTTTC 0.143
AGACCCGA -0.108
AGTGATAA 0.126
ATGTCAGG 0.209
GGATGCTA -0.0509
GAGTTATC 0.0344
AAGTGTAC 0.304
AAAGTATT 0.131
CCACAGAA -0.00495
CTGTTAGA 0.105
AATGTTTC 0.143
AACATAAA 0.286
TGCAAAAA 0.0586
CGCATATA 0.107
AGTACCAA 0.128
AGGTGTAA 0.2
CGTACACA 0.255
GCAAGTTA 0.0766
CTTGAACC 0.00592
GAATGTAA 0.223
GTGGCTTA -0.0913
CTTCCAAG -0.0467
AATGGATA 0.0292
GGTACATA 0.282
CGATATAC 0.0606
AACAACCC 0.247
ACCTTCGT -0.0522
CTTAACAA 0.228
CGAGACAA 0.0948
AGTTATTG 0.11
ACTGAGCA 0.0738
GTTTAATA 0.23
GATCGGAA 0.052
AGACATAC 0.222
CTGTCAAA 0.164
GTCGTATA 0.165
GCTAGGCC -0.238
CTGTACCA 0.186
CCTGTCAA 0.172
GATGAACA 0.196
CATATTTA 0.178
AGGAAGGA -0.0149
ACATGGAG 0.257
ACCTACCC -0.14
AGTACTAT 0.165
ATCGTGGA -0.0656
AGTCATAA 0.146
GATTGTAC 0.235
GAAGAGGA -0.161
AGGTAGAA 0.0148
GCCGCCCA -0.275
AATATACT 0.155
GCTTGGAC -0.0623
CAGCCTGG -0.164
CTTATGTC 0.224
ACGCAATC -0.0194
ATGTTAAG 0.283
CATATCAG 0.0708
AAGAGAGA -0.0648
CATGGCCC -0.169
GGGATTCA -0.0518
CATGTCCG 0.303
AGTGACGC -0.155
ATTTTACA 0.305
ACATGAAG 0.293
AACTACCT 0.122
AACATCTA 0.252
AAATTACT 0.124
GACATACC 0.169
AATGTCCC 0.0508
ACAATCCG 0.117
GCGTAATA 0.076
AGGAGTTG 0.0303
ACAATGTA 0.285
ACCATGCT 0.14
ACGTTGTA 0.291
CTGTTTTC 0.134
CTCACAGC -0.124
CTCTGGAA -0.12
CACATCTC -0.00827
AACACAAG 0.228
ATGGTGTC 0.142
ACCCATCG -0.0141
AGTGCGCC -0.17
AACGTGAG -0.0335
ACGAAGTA 0.0633
GTACTAAA 0.229
AATATTTC 0.0671
AACTTGTG 0.147
GTCATGGA -0.0262
GATGTTCA 0.303
TCGTATAA 0.121
CTGCTAGC -0.102
AGCTTCCC -0.188
ATGGACGG -0.0288
AGGTACAG 0.146
AATTAACT 0.117
AAAACGTG 0.0311
TGCATGAA 0.126
CAATGTTC 0.218
CAACCCCA -0.102
CTACTACA 0.305
AACAAGCA 0.308
GCACATCA 0.0977
CTATCTGA 0.0431
ATGACAGC 0.202
CGAACATC 0.279
TCGTCAGA -0.0168
GTCGTTCA 0.0698
CCAGTGGA -0.117
GGGTCAAA -0.108
AATGTTAA 0.291
TCATACAA 0.163
GCGTTATA -0.0159
GGAGTTAC 0.0415
CTACATAA 0.22
AGACAGGC -0.00368
CTCGTGGC -0.127
TACGCTCA -0.00447
ATACGATA 0.186
GTACAGAA 0.136

PBM E-score, active:
TACGAACA 0.31
CTATGTAA 0.338
CCGTGTTA 0.321
AACATACA 0.361
ATGTAATA 0.383
AGTGACAT 0.354
ATTTACAA 0.361
GTATACAA 0.318
GATGTCAA 0.332
AATGTATC 0.314
AACAACAC 0.392
ACCTTGTA 0.412
ATGGTACA 0.32
ACAACATA 0.411
CATACATG 0.44
ACAACAAC 0.36
GCGTGTAC 0.367
ACATCATA 0.318
AGTGTACA 0.337
ATGAACAC 0.332
CAACATGA 0.344
AATATGTA 0.328
TCGTACAA ≥ 0.37
CGAACATA 0.343
AACAAGAT 0.334
ACGTGTCA ≥ 0.374
GCATGTCC 0.31
AACATATG ≥ 0.356
TACACGTA 0.361
ATGAACAT 0.326
AAACGTGT 0.31
AACATACT 0.31
GACATGAA 0.318
GTACATGA 0.435
GACATGCA 0.394
TTACATAA 0.339
CCTATGTA 0.318
ACATGTTA 0.452
ACAACACT 0.326
GACTTGTA 0.38
GTTGTCAA 0.339
GAACATGC 0.354
AGCGACAT 0.325
GACACGTA 0.348
ATATGTTG 0.324
GTAGACAA 0.313
CTTGTATC 0.34
ATGTGTAA 0.332
ATATACAC 0.348
